# Assay results taken from PubChem BioAssay AID1645878 (National Center for Advancing Translational Sciences (NCATS), 2021).
# Some of the results follow. Inconclusive results are not listed. Unmarked numbers belong to inactive results. The call rests on the fitted dose curve; in most records, active means well fitted inhibition curve with a large enough effect; inconclusive means small, poorly fitted or top-dose-only effect; inactive means no such curve, though single readings can be large or run the other way.
# Target: Nicotinamide N-methyltransferase (Homo sapiens) (UniProt P40261)
# Assay: Counterscreen qHTS for Inhibitors of N-terminal methyltransferase 1 (NTMT1): NNMT MTaseGlo assay
# Details: NNMT MTase-Glo luminescence, SAH detection; series mostly up to 57.1 µM; activity, negative = inhibition: at the top concentration
# Excerpt: Assay Submitter (PI): Rong Huang Ph.D. Purdue University, West Lafayette, IN 47907 The N-terminal methytransferase 1 is the first methyltransferase that methylates protein alpha-N-amines and plays an important role in regulating cell mitosis, chromatin interactions and DNA repair. It is observed to be over-expressed in various cancer patient tissues like malignant melanoma and colorectal cancer tissues. Knockdown of NTMT1 in cancer cells causes cell mitotic defects and enhances sensitivity to DNA damaging chemotherapeutics. […] These critical cellular processes in which NTMT1 is implicated, coupled with emerging links to cellular dysfunction, strengthen the inference that NTMT1 is a compelling novel anticancer target. […] To address this unmet need, a panel of assay is created and established to enable quantitative high-throughput screening (qHTS) for novel, potent, and selective small molecule NTMT1 inhibitors. […] MTaseGlo Assay is a luminescence screen that measure the activity of methyltransferases based on the reaction product S-adenosyl homocysteine (SAH). […]
# Materials: NNMT enzyme, SAM, NA, and control is provided by the Huang laboratory. […] 11; Detection; Luminescence; Plates were read using luminescence optics on a ViewLux detector (PerkinElmer). […]
# Sequence of Nicotinamide N-methyltransferase (Homo sapiens) (P40261 whole entry, looked up): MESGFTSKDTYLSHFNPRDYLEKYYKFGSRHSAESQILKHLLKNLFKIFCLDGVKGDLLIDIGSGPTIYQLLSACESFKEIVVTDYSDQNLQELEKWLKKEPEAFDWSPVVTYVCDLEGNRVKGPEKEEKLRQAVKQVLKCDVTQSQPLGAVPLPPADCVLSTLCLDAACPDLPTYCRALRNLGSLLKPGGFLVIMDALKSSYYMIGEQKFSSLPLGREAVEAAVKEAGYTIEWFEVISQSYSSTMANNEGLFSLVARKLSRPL
row,Compound,"activity, negative = inhibition"
1,COc1cc2ncnc(Nc3cccc(Cl)c3F)c2cc1OC(=O)N1CCN(C)C[C@H]1C,-15.7%
2,CC(C)(O)c1ccc2c(c1)C(=O)CC1[C@](C)(CO)CCC[C@]21C (some centres not stated),-19.7% [at 38.3 µM]
